Here are results for 5 molecules from PubChem BioAssay (NCATS).

Where “and” joins values, the source holds several entries; their conditions need not be identical. Equal values may be shown once. Inconclusive results are not listed. Calls of active or inactive are those of the source. Unless noted, calls follow the shape of the dose curve; as a rule, active = well fitted curve in the direction sought with a large enough effect; inconclusive = small, poorly fitted or top-dose-only effect, or another doubt; inactive = no such curve, though single readings can be large; an effect the other way counts as inactive or inconclusive.

In experiment [1] the target is Estrogen receptor (Homo sapiens) (UniProt P03372). Kind of experiment: qHTS assay for small molecule antagonists of estrogen receptor alpha signaling (AID 588513; active = well fitted curve in the direction sought with a large enough effect in the signal ratio, with a control signal flat, not every such curve was filed as active; the % refers to the signal ratio; also: % is scaled to controls: 0 for no effect and ±100 for the full control effect). The gist of the method: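 ER-alpha-UAS-bla GripTite HEK 293 cells in medium with 2% charcoal/dextran-treated FBS were preincubated 4 h at 37 C, dosed with compound (1:2 titration), stimulated with 0.5nM 17-beta-estradiol for 18 h, then read by CCF4 beta-lactamase fluorescence.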

Experiment [2] shares this target. Briefly: qHTS assay for small molecule agonists of estrogen receptor alpha signaling (AID 588514; calls by dose curve;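 also: 0% = vehicle only and 100% = reference agonist; nearly all actives have a fitted effect of over 70% in size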). In a few lines:
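Cells were plated at 5000/well, incubated 4 hrs at 37 C, dosed with compound titration series, incubated 18 hrs at 37 C, loaded with CCF4 dye for 2 hrs at RT, then fluorescence was read.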
(Quantitative high-throughput screening tests each substance at several concentrations.)

The target of experiment [3] is Peroxisome proliferator-activated receptor delta (Homo sapiens) (UniProt Q03181). Briefly: qHTS assay for small molecule agonists of peroxisome proliferator-activated receptor delta signaling (AID 588534; calls by dose curve;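 also: 0% = DMSO basal wells and 100% = positive control agonist at 10 µM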). In a few lines:
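Fluorescence from CCF4 substrate cleavage by beta-lactamase reporter, read 2 hrs at RT, measured agonist activity. Compounds were tested with 18 hrs exposure at 37 C. Concentration-response data fitted to Hill equation.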

In experiment [4] the target is Peroxisome proliferator-activated receptor gamma (Homo sapiens) (UniProt P37231). Briefly: qHTS assay for small molecule agonists of peroxisome proliferator-activated receptor gamma signaling (AID 588536; active = well fitted curve in the direction sought with a large enough effect in the signal ratio, with a control signal flat, not every such curve was filed as active; the % refers to the signal ratio;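 also: 0% = DMSO basal wells and 100% = rosiglitazone at 2 µM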). The gist of the method:
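Ratiometric blue/green fluorescence (405 nm excitation; 460 and 530 nm emission) from CCF4-loaded HEK293 reporter cells serves as signal. Exposure to test compounds lasts 16 h at 37 C in medium containing 1% charcoal/dextran-treated serum.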

Experiment [5] has the same target. Briefly: qHTS assay for small molecule antagonists of peroxisome proliferator-activated receptor gamma signaling (AID 588537; active = well fitted inhibition curve with a large enough effect in the signal ratio, with a control signal flat, not every such curve was filed as active; the % refers to the signal ratio;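 also: reporter cells co-stimulated with 50 nM rosiglitazone agonist during compound treatment; % of control where 0% means no effect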). The gist of the method:
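We seeded GeneBLAzer HEK293 reporter cells at 3000 per well, allowed 6-6.5 h attachment at 37 C, then co-treated with test compound titrations and 50 nM rosiglitazone overnight (16 h). Inhibition was quantified from 460/530 nm emission ratios.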

The target in experiment [6] is Vitamin D3 receptor (Homo sapiens) (UniProt P11473). Briefly: qHTS assay for small molecule antagonists of vitamin D receptor signaling (AID 588541; calls by dose curve;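 also: receptor activated by calcitriol during compound treatment; series mostly up to about 77 µM; % is scaled to controls: 0 for no effect and ±100 for the full control effect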). The gist of the method: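 VDR-UAS-bla HEK293T cells (2000/well, 2% charcoal-stripped FBS) were treated with titrated compounds plus 1-alpha,25-dihydroxyvitamin D3 (50 nM or 3 nM final) for 16 h at 37 C. CCF4 beta-lactamase fluorescence was read; Hill fits gave IC50.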

Experiment [7] concerns the target Retinoic acid receptor RXR-alpha (Homo sapiens) (UniProt P19793). Briefly: qHTS assay for small molecule agonists of retinoid X receptor alpha signaling (AID 588544; calls by dose curve;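 as to activation: 0% = DMSO basal wells and 100% = reference agonist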).
Experiment [8] addresses Thyroid hormone receptor beta (Homo sapiens) (UniProt P10828). Briefly: qHTS assay for small molecule agonists of thyroid hormone receptor beta signaling (AID 588545; calls by dose curve;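 also: 0% = DMSO only and 100% = 10 nM T3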). In a few lines: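 TR-UAS-bla GripTite HEK 293 cells (2500/well, medium with 2% charcoal/dextran FBS) were treated in agonist mode for 18 h at 37 C, titrated. Beta-lactamase was read by CCF4 ratio after 2 h; normalized to 10 nM T3 (100%) and DMSO, Hill-fitted for EC50 and efficacy.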

Experiment [9] in a line: qHTS assay for small molecule antagonists of retinoid X receptor alpha signaling (AID 588546; active = well fitted inhibition curve with a large enough effect in the signal ratio, with a control signal flat, not every such curve was filed as active; the % refers to the signal ratio;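 also: cells stimulated with 9-cis-retinoic acid as agonist; % is scaled to controls: 0 for no effect and ±100 for the full control effect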). The conditions noted are these: HEK293T RXRa-UAS-bla, beta-lactamase ratio, antagonist mode; measured here: W530 green channel, cytotoxicity proxy. In a few lines:
(§1)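 Beta-lactamase reporter inhibition, read as CCF4 fluorescence ratio (ex 405, em 460/530 nm) after 2 h at RT. HEK293T UAS-bla cells, 2500/well, were stimulated with 9-cis-RA at 500 or 100 nM final alongside test compound for 18 h at 37 C.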

For experiment [10], the target named is Retinoic acid receptor RXR-alpha (Homo sapiens) (UniProt P19793). Described as above. The conditions noted are these: HEK293T RXRa-UAS-bla, beta-lactamase ratio, antagonist mode. The gist of the method:
as §1

For experiment [11], the target named is Thyroid hormone receptor beta (Homo sapiens) (UniProt P10828). Kind of experiment: qHTS assay for small molecule antagonists of thyroid hormone receptor beta signaling (AID 588547; active = well fitted inhibition curve with a large enough effect in the signal ratio, with a control signal flat, not every such curve was filed as active; the % refers to the signal ratio;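 also: cells stimulated with 0.4 nM T3 agonist during compound exposure; series mostly up to about 77 µM; % is scaled to controls: 0 for no effect and ±100 for the full control effect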). To be noted: TR-UAS-bla HEK293, beta-lactamase ratio, antagonist mode, 18 h. The gist of the method: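 TR-UAS-bla GripTite HEK293 cells in 2% charcoal/dextran FBS medium were preincubated 4 h at 37 C, given compound (0.59 nM to 92 uM) plus 0.4 nM T3 (final) for 18 h, then CCF4 for 2 h at RT; Hill fit gave IC50.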

A short description of experiment [12]: qHTS assay for small molecule activators of the p53 signaling pathway (AID 651743; active = well fitted activation curve with a large enough effect in the signal ratio, not every such curve was filed as active; the % refers to the signal ratio; also: series mostly up to about 92 µM; % of control where 0% means no effect). To be noted: HCT-116 p53RE-bla, beta-lactamase FRET ratio, 16 h; activation: stronger effect = higher value. In a few lines:
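Cell-based beta-lactamase reporter (p53 response elements, HCT-116 background). After a 5-hour preincubation, cells received compound for 16 hours at 37 C; substrate development ran 2 hours at room temperature.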

Experiment [13] is described as follows: qHTS assay for environmental chemicals that activate the Aryl hydrocarbon Receptor (AhR) signaling pathway (AID 651777). Also: % of control where 0% means no effect; nearly all actives have a fitted effect of over 15% in size. The conditions noted are these: 1A2-DRE human hepatoma cells, luciferase, 24 h; activation: stronger effect = higher value. The gist of the method: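 Luminescence (One-Glo, 30 min, room temperature) reports AhR-driven luciferase in stably transfected human hepatoma cells bearing DRE and CYP1A2 promoter. Cells (1,200/well) were treated with compound for 24 hr at 37 C in qHTS format.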

Experiment [14] is described as follows: qHTS assay for small molecule agonists of the antioxidant response element (ARE) signaling pathway measured by Nrf2-dependant transcriptional activity - cell viability counter screen (AID 720653; active = well fitted curve in the direction sought with a large enough effect in the repeat runs; an effect the other way counts as inactive or inconclusive; also: % is scaled to controls: 0 for no effect and ±100 for the full control effect). To be noted: ARE-bla HepG2 viability, CellTiter-Glo ATP luminescence, 16 h; max response: stronger effect = lower value. In a few lines: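 ARE-bla HepG2 cells (2,000/well) rested 5 hrs at 37C/5% CO2, then exposed to compounds in DMSO for 16 hrs. Viability was read in the same wells as intracellular ATP by luminescence, 30 min at room temperature after reagent addition.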

The nature of experiment [15]: qHTS assay for cell viability of HEK293 cells (AID 743288). Also: % is scaled to controls: 0 for no effect and ±100 for the full control effect; nearly all actives have a fitted effect of over 50% in size. The conditions noted are these: ATP luminescence (CellTiter-Glo), 18 h; max response: stronger effect = lower value. The gist of the method:
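Parental HEK293 cells were seeded at 2,000 cells/well, rested at least 5 h at 37 C, then exposed to compounds in DMSO for 18 h at 37 C. Viability was read as ATP-dependent luciferase luminescence after 30 min at room temperature.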

Experiment [16] in a line: qHTS assay for cell viability of the p53RE-bla HCT-116 cell line (AID 743292). Also: % is scaled to controls: 0 for no effect and ±100 for the full control effect; nearly all actives have a fitted effect of over 55% in size. In a few lines: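 ATP-based luminescent viability (CellTiter-Glo, 30 min RT) after 16 h compound treatment at 37 C of p53RE-bla HCT-116 cells, seeded at 4,000 cells/well and rested 5 h before dosing.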
For experiment [17], the target named is Glucocorticoid receptor (Homo sapiens) (UniProt P04150). Kind of experiment: qHTS assay for small molecule antagonists of glucocorticoid receptor signaling (AID 588533; active = well fitted inhibition curve with a large enough effect in the signal ratio, with a control signal flat, not every such curve was filed as active; the % refers to the signal ratio). The gist of the method:
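Antagonist-mode qHTS: compound titrations added to GRE-bla HeLa cells, then dexamethasone 2 nM final; 18 h, 37 C. CCF4 FRET fluorescence normalized to dexamethasone and DMSO; IC50 from Hill fit.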

For experiment [18], the target named is Peroxisome proliferator-activated receptor alpha (Homo sapiens) (UniProt Q07869). Briefly: qHTS assay for small molecule agonists of the peroxisome proliferator-activated receptor alpha (PPARalpha) signaling pathway (AID 651778). Also: % of control where 0% means no effect. The conditions noted are these: PathHunter PPARalpha complementation, chemiluminescence, 6 h; max response: stronger effect = higher value. The gist of the method: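 Cells plated at 2,000/well and held overnight at 37 C, 5% CO2, then compound added by pin tool for 6 hr; after PathHunter detection reagent and 60 min at room temperature, chemiluminescence from enzyme complementation was read.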

A short description of experiment [19]: qHTS assay for small molecule agonists of the antioxidant response element (ARE) signaling pathway measured by Nrf2-dependant transcriptional activity (AID 720636; active = well fitted curve in the direction sought with a large enough effect in the repeat runs; an effect the other way counts as inactive or inconclusive; also: % of control where 0% means no effect). The gist of the method: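 Nrf2-dependent transcription read as ONE-Glo luciferase signal from ARE-luc HepG2 reporter cells after 16 hr compound treatment at 37 C, 5% CO2, in assay medium with 1% dialyzed FBS.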

Experiment [20] can be described thus: qHTS assay for small molecule agonists of retinoid X receptor alpha signaling (AID 588544).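 As to activation: 0% = DMSO basal wells and 100% = reference agonist.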 The conditions noted are these: HEK293T RXRa-UAS-bla, beta-lactamase reporter, 18 h; 530 nm emission.

Chain of Thyroid hormone receptor beta (Homo sapiens) (P10828 whole entry, looked up): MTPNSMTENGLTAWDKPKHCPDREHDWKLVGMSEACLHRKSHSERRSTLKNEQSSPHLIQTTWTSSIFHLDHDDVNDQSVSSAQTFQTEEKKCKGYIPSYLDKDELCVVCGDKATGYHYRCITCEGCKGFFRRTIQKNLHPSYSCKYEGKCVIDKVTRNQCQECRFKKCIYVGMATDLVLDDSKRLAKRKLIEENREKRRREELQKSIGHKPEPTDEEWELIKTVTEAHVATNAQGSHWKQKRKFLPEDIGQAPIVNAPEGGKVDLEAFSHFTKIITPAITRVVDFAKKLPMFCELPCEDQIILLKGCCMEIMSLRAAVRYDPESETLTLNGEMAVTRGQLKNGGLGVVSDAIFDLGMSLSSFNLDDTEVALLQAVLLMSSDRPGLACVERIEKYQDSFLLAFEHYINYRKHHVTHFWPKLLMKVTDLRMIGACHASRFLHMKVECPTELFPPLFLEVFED
Chain of Peroxisome proliferator-activated receptor alpha (Homo sapiens) (Q07869 whole entry, looked up): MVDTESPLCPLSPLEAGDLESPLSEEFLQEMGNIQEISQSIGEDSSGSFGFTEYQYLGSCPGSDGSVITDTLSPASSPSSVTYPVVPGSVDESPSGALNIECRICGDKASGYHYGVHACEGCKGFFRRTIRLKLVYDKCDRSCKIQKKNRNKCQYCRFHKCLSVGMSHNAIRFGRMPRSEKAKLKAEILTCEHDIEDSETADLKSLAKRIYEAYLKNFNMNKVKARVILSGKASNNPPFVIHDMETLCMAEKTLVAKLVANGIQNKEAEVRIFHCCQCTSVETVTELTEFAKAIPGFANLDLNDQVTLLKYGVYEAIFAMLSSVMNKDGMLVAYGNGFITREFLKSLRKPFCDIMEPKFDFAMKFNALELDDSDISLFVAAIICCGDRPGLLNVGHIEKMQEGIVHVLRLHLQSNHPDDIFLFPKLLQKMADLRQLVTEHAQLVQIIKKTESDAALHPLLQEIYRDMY
Chain of Peroxisome proliferator-activated receptor gamma (Homo sapiens) (P37231 whole entry, looked up): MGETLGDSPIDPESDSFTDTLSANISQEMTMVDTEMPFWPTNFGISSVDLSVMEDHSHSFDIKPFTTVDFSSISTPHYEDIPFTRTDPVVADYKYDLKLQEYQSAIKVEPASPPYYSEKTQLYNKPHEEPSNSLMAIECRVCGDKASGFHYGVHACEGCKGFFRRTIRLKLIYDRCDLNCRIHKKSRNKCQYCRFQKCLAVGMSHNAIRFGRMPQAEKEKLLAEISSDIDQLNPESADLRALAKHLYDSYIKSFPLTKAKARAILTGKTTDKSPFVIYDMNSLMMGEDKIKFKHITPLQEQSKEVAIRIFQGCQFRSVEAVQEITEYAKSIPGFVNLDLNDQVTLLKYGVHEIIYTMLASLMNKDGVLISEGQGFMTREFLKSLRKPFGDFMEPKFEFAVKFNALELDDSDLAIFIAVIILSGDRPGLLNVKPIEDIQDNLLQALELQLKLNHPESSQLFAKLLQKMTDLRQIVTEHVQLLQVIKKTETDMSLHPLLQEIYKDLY
Chain of Estrogen receptor (Homo sapiens) (P03372 whole entry, looked up): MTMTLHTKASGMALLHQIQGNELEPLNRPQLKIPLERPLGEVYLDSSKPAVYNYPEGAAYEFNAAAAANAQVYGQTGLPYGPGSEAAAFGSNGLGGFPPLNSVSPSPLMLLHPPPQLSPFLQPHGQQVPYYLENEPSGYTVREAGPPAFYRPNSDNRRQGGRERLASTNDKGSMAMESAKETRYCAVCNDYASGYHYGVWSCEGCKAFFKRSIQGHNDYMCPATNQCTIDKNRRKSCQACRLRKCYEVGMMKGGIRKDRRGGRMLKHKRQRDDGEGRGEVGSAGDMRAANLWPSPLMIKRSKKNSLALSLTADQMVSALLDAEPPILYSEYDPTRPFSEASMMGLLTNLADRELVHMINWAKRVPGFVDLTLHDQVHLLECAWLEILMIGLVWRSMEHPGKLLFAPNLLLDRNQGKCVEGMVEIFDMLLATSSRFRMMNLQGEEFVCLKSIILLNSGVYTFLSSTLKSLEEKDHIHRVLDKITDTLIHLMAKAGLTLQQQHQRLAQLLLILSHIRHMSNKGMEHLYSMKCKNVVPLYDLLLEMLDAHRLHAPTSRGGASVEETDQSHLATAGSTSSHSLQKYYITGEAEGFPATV
Chain of Peroxisome proliferator-activated receptor delta (Homo sapiens) (Q03181 whole entry, looked up): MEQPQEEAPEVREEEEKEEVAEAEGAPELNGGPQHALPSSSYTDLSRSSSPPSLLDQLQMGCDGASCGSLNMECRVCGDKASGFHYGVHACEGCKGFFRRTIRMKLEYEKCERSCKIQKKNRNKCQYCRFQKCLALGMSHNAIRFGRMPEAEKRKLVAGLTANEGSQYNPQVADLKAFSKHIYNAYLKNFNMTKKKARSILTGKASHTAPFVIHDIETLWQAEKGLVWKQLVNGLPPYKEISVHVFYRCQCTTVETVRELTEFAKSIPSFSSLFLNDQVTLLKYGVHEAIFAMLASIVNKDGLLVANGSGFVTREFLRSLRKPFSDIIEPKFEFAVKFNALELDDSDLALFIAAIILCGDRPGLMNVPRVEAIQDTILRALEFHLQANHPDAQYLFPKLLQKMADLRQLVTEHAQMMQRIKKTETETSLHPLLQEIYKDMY
Chain of Retinoic acid receptor RXR-alpha (Homo sapiens) (P19793 whole entry, looked up): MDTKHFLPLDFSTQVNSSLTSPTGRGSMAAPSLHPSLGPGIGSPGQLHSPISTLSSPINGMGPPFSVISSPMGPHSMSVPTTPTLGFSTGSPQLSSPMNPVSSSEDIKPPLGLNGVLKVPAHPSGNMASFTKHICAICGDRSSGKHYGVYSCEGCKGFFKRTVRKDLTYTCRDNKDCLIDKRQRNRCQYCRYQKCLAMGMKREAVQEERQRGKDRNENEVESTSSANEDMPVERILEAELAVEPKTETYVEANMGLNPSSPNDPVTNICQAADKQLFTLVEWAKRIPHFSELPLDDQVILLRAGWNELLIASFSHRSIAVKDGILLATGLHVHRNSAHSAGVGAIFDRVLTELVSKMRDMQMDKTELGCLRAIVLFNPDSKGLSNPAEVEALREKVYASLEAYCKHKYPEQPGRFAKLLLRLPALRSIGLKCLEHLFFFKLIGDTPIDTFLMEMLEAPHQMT
Chain of Glucocorticoid receptor (Homo sapiens) (P04150 whole entry, looked up): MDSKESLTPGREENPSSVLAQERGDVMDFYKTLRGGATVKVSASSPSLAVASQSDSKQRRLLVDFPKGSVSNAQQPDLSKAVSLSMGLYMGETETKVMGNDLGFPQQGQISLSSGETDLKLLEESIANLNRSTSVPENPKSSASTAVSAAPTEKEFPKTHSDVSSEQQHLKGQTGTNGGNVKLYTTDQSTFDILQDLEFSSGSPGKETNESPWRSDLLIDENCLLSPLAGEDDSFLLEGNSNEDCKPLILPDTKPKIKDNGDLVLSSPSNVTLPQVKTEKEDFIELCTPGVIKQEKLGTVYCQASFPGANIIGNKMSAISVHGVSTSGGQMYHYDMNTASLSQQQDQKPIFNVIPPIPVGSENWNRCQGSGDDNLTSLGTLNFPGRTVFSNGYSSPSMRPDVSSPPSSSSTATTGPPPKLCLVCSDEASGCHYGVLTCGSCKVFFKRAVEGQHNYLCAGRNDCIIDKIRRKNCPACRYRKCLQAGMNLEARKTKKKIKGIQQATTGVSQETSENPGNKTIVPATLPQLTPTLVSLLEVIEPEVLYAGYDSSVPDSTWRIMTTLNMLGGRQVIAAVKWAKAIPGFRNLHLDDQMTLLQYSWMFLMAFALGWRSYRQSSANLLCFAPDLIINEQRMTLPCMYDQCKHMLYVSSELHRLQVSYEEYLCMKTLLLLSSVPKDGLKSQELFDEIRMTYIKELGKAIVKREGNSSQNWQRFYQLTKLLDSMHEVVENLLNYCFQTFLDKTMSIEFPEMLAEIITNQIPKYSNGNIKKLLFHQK
Chain of Vitamin D3 receptor (Homo sapiens) (P11473 whole entry, looked up): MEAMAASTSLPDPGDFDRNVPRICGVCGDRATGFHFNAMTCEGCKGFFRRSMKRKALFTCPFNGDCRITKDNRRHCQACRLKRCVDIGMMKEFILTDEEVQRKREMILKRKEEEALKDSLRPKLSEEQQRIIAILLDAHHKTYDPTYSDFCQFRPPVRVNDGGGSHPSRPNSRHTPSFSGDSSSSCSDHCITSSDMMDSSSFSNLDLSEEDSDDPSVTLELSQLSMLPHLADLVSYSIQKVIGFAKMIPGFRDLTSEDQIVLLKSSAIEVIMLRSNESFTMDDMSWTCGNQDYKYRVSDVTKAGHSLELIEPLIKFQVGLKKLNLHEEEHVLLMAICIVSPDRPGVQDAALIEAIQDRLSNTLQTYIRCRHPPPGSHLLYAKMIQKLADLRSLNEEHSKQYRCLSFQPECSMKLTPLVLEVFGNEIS

For `O=C=Nc1ccc(Cl)cc1`, the Potency result in experiment [1], in experiment [2], in experiment [4], in experiment [5], in experiment [6] and in experiment [7] was “inactive” each time. For the same molecule, the Potency entry in experiment [8] and in experiment [16] was “inactive” each time. In addition, the molecule was called inactive in experiment [3]. The max response in experiment [9] was -4.38%; in experiment [10] it was -10.5% (inactive); in experiment [14], -2.93% (inactive); in experiment [15] it was -9.38% (inactive). In addition, the activity change % (negative = inhibition) in [11] is -1.95% (inactive). In addition, the results for the activation in experiment [12] and in experiment [13] were 3.11% (inactive) and 2.71% (inactive), respectively.
As to `Clc1ccc([C@]2(Cn3cncn3)C[C@@H](Br)CO2)c(Cl)c1`, the Potency result in [1], in experiment [2], in [17], in [4], in experiment [6] and in experiment [8] was “inactive” in each case. In addition, the Potency entry in experiment [19] was “inactive”. Also, the outcome in [3] was inactive. The max response in [9] was -15.6% and -7.06%; in experiment [18], -0.572% (inactive) and -0.644% (inactive); in experiment [14], -16.1% (inactive) and 0.925% (inactive); in experiment [15], -21.9% (inactive) and -13.3% (inactive). Moreover, in experiment [11], the activity change % (negative = inhibition) was -4.77% (inactive) and -5.66% (inactive). The activation was -0.258% (inactive) and -3.95% (inactive) in experiment [12]; 3.17% (inactive) and 2.53% (inactive) in experiment [13].
Take `CCOS(=O)(=O)OCC`: the Potency entry in experiment [1], in [2], in experiment [17], in [4], in [5] and in experiment [7] was “inactive” each time. In addition, the Potency result in experiment [8], in [19] and in [16] was “inactive” each time. In addition, the outcome in experiment [3] was inactive. Besides, the max response in [20] was -16.7%; in experiment [9], -7.24%; in experiment [10], 4.62% (inactive); in [18], -1.06% (inactive); in experiment [14], -6.17% (inactive); in experiment [15], 1.11% (inactive). Further, the activity change % (negative = inhibition) in [11] was 3.34% (inactive). In addition, the activation in experiment [12] is -2.08% (inactive); in experiment [13], -0.0167% (inactive).
With `CC(C)(C#N)N=NC(C)(C)C#N`, the Potency entry in [1], in experiment [2], in experiment [17], in experiment [4], in experiment [6] and in [7] was “inactive” throughout. The Potency entry in experiment [19] and in experiment [16] was “inactive” throughout. Also, the max response in experiment [20] is -3.46%; in experiment [9], -2.24%; in experiment [18], -0.208% (inactive); in experiment [14], -0.383% (inactive); in [15], -5.77% (inactive). Besides, the activation was -7.6% (inactive) in [12] and 3.1% (inactive) in [13].
Consider `Nc1nc(N)nc(Cl)n1`, for which the Potency result in experiment [1], in [2], in experiment [17], in experiment [4], in experiment [5] and in experiment [7] was “inactive” each time. The Potency entry in [8], in experiment [19] and in [16] was “inactive” each time. For the same molecule, the max response in experiment [20] was -8.55% and -12.5% and -6.12%; in experiment [9], -6.94% and -9.26% and -7.48%; in experiment [18] it was 0.345% (inactive) and 0.412% (inactive) and -1.56% (inactive); in experiment [14] it was -27.2% (inactive) and -2.73% (inactive) and -17.4% (inactive); in [15], -6.86% (inactive) and -11.8% (inactive) and -2.3% (inactive). In addition, the activity change % (negative = inhibition) in experiment [11] was -10% (inactive) and 5.94% (inactive) and 4.29% (inactive). Further, the activation in experiment [12] was 14% (inactive) and -1.73% (inactive); in experiment [13] it was 0.466% (inactive) and 6.68% (inactive) and -2.27% (inactive).
